Screens deposited in PubChem by National Center for Advancing Translational Sciences (NCATS).
HT1080 IDH1KD tx = qHTS for induction of synthetic lethality in tumor cells producing 2HG: qHTS for the HT-1080-IDH1KD cell line | Potency, µM (doses to about 46.1 µM), usual class: cytotoxic | 2% of 360,000 active | HT-1080 IDH1 knockdown viability, ATP luminescence, 48 h | AID 686971, 2013
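CellTiter-Glo luminescence after 48 h compound exposure at 37 degrees C of IDH1-knockdown HT-1080 cells in 5% FBS RPMI. %Activity scaled between DMSO wells and cell-free media wells, with curves fitted and assigned curve classes.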
HT1080NT lethal = qHTS for induction of synthetic lethality in tumor cells producing 2HG: qHTS for the HT-1080-NT fibrosarcoma cell line; HT-1080-NT fibrosarcoma viability, CellTiter-Glo ATP luminescence, 48 h; Potency, µM (doses to about 46.1 µM), most hits filed as cytotoxic; 1.6% of 360,000 active; AID 686970, 2013;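 further: NT is the 2HG producing partner of a matched IDH1 knockdown line; nearly all actives have a fitted effect of over 55% in size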
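Fibrosarcoma NT cells, 750 per well in 5% FBS RPMI, were exposed to compound for 48 hours. Viability: CellTiter-Glo luminescence.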
KB-3-1 tox = qHTS assay for MDR1-selective chemotherapeutics: Primary screen using the parental adenocarcinoma cell KB-3-1 | KB-3-1 viability, CellTiter-Glo ATP luminescence, 72 h | 1.4% of 400,000 active | AID 1347075, 2019 | Potency, µM (doses to about 46.1 µM), usual class: cytotoxic; further: nearly all actives have a fitted effect of over 60% in size
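Using CellTiter-Glo luminescence, growth of non-resistant KB-3-1 adenocarcinoma cells is assessed 72 h after pin-tool compound addition at 37 °C. Normalized responses across the concentration series yield fitted curves.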
TDP1 cell noCPT = qHTS for Inhibitors of human tyrosyl-DNA phosphodiesterase 1 (TDP1): qHTS in cells in absence of CPT; DT40 Tdp1-/- hTDP1 cells, no CPT, ATP luminescence, 48 h; AID 686978, 2013; 15% of 420,000 active; Potency, µM (doses to about 46.2 µM), most hits filed as inhibitors; further: nearly all actives have a fitted effect of over 55% in size
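Stably hTDP1-transfected Tdp1-null chicken DT40 cells were treated with library compounds minus camptothecin and grown for at least 48 hr at 37 °C, after which cellular ATP was quantified by luminescence.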
KB-V1 MDR tox = qHTS assay for MDR1-selective chemotherapeutics: Primary screen using the drug-selected MDR subline cells KB-V1. KB-V1 MDR cells viability, CellTiter-Glo, 72 h. Potency, µM (top dose mostly 46.1 µM), hits mostly cytotoxic. 3.4% of 400,000 active; further: nearly all actives have a fitted effect of over 60% in size
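Cells of the MDR subline KB-V1 are plated, dosed with compound at multiple concentrations, and incubated 72 h at 37 degrees C; CellTiter-Glo is then added and luminescence read after 10 min.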
DT40 TDP1 CPT = qHTS for Inhibitors of human tyrosyl-DNA phosphodiesterase 1 (TDP1): qHTS in cells in presence of CPT | chicken DT40 Tdp1-/-;hTDP1 cells + 20 nM CPT, ATP luminescence, 48 h | Potency, µM (top dose mostly 46.2 µM), usual class: inhibitors | 12% of 420,000 active | AID 686979, 2013; further: nearly all actives have a fitted effect of over 55% in size
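Cell growth measured by CellTiter-Glo luminescence after a minimum 48 h, 37 C compound exposure with 20 nM CPT in Tdp1-knockout DT40 cells stably expressing hTDP1, seeded 400/well; qHTS titration format.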
Each line names hits and unclear results; the compound was inactive in the other large screens. Only some compounds are listed: those with a hit (about 19% of all), similar ones and a draw of the others. The call rests on the fitted dose curve; in most records, active means well fitted curve in the direction sought with a large enough effect; inconclusive means small, poorly fitted or top-dose-only effect, or another doubt; inactive means no such curve, though single readings can be large; an effect the other way counts as inactive or inconclusive.

CCN(CC)S(=O)(=O)c1ccc(-c2nnc(SCC(N)=O)n2CC)cc1	none
O=C(COc1ccccc1)N[C@@H]1c2ccccc2CC[C@@H]1OCc1ccccc1	DT40 TDP1 CPT inconclusive
CC1Cc2ccccc2N1C(=S)NC(=O)c1cccc(Br)c1 (stereo not drawn)	KB-3-1 tox inconclusive, TDP1 cell noCPT 14.6µM, KB-V1 MDR tox inconclusive, DT40 TDP1 CPT 20.6µM
NNC(=O)c1sc2nc(N3CCOCC3)c3c(c2c1N)CCCC3	TDP1 cell noCPT inconclusive
Cc1cc(NC(=O)CSc2nc(-c3ccco3)cc(C(F)(F)F)n2)n(-c2ccccc2)n1	HT1080 IDH1KD tx inconclusive, HT1080NT lethal inconclusive, KB-3-1 tox 5.8µM, TDP1 cell noCPT 4.11µM, KB-V1 MDR tox 4.11µM, DT40 TDP1 CPT 4.11µM
COc1ccc(Cc2c(-c3ccc(OC)c(OC)c3)nc3c(C)cc(Br)cn23)c(C)c1	HT1080 IDH1KD tx inconclusive, HT1080NT lethal inconclusive, TDP1 cell noCPT 1.5µM, DT40 TDP1 CPT 1.2µM
CSc1ccc(Cn2c(C)c(C(=O)NCc3ccc4c(c3)OCCO4)sc2=O)cc1	TDP1 cell noCPT inconclusive, KB-V1 MDR tox 18µM, DT40 TDP1 CPT inconclusive
CC(C)C(=O)Nc1nc(-c2ccc3c(c2)CCN3C(=O)C2CC2)cs1	TDP1 cell noCPT 13µM, DT40 TDP1 CPT 12µM
COc1ccc2nc(Sc3c([N+](=O)[O-])nc(C)n3Cc3ccccc3)[nH]c2c1	HT1080 IDH1KD tx 21µM, HT1080NT lethal inconclusive, KB-3-1 tox inconclusive, TDP1 cell noCPT 23µM, DT40 TDP1 CPT 18µM
COc1cc(OC)cc(C(=O)NC(=S)NNC(=O)Cc2cccs2)c1	KB-3-1 tox inconclusive, TDP1 cell noCPT inconclusive, DT40 TDP1 CPT inconclusive
C=CCN(CC=C)Cc1cc(=O)oc2ccc3ccccc3c12	HT1080 IDH1KD tx inconclusive, HT1080NT lethal inconclusive, KB-3-1 tox inconclusive, TDP1 cell noCPT 16µM, DT40 TDP1 CPT 16µM
COc1ccc(Cc2c(-c3ccc(C)cc3)nc3c4ccccc4ccn23)c(C)c1	TDP1 cell noCPT inconclusive, DT40 TDP1 CPT inconclusive
Cc1cc(C(=O)OC(C(=O)Nc2cccc(C(F)(F)F)c2)c2ccccc2)c(C)o1 (stereo not drawn)	HT1080 IDH1KD tx inconclusive, HT1080NT lethal inconclusive, TDP1 cell noCPT 21µM, KB-V1 MDR tox inconclusive, DT40 TDP1 CPT inconclusive
CCc1ccc(-n2nc(C)c3c(C)cc(=O)n(CC(=O)Nc4cc(C)ccc4C)c32)cc1	none (no result: HT1080 IDH1KD tx, HT1080NT lethal)
CCN(Cc1ccccc1)C(=O)c1ccccc1C	TDP1 cell noCPT inconclusive, KB-V1 MDR tox inconclusive
CCCNc1ccc(S(=O)(=O)N(C(C)C)C(C)C)cn1	TDP1 cell noCPT inconclusive
COc1ccc(CCN2CN(S(=O)(=O)c3ccccc3)c3nc4ccccc4nc32)cc1OC	TDP1 cell noCPT 18µM, DT40 TDP1 CPT 21µM
Cc1ccccc1/C=N/N1C(=O)CSC1=S	none
Cc1ccc(C2(C)NC(=O)N(CC(=O)N3c4ccccc4NC(=O)CC3C)C2=O)cc1 (stereo not drawn)	none
CC(C)(C)C(=O)N1CCN(c2ccc([N+](=O)[O-])cc2-n2cccc2)CC1	TDP1 cell noCPT 20.6µM, DT40 TDP1 CPT inconclusive
Cc1ccc(NC(=O)Nc2cn(CC(C)C)c(=O)c3ccccc23)cc1N(C)C	TDP1 cell noCPT 23µM, DT40 TDP1 CPT 21µM (no result: HT1080 IDH1KD tx, HT1080NT lethal)
CCCCOc1cccc(C(=O)N(Cc2ccc(C)o2)c2ccccn2)c1	TDP1 cell noCPT 9.2µM, DT40 TDP1 CPT 14.6µM (no result: HT1080 IDH1KD tx, HT1080NT lethal)
O=C1CCN(Cc2ccccc2)CCN1CCOc1ccccc1	KB-3-1 tox inconclusive, TDP1 cell noCPT 16µM, KB-V1 MDR tox inconclusive, DT40 TDP1 CPT 21µM
COc1ccc(OC)c(NC(=O)C(C#N)=Cc2ccco2)c1	none
CC(O)(c1cccc(F)c1)c1nc(-c2csc3ccccc23)cs1 (stereo not drawn)	HT1080 IDH1KD tx inconclusive, HT1080NT lethal inconclusive, TDP1 cell noCPT inconclusive, DT40 TDP1 CPT inconclusive
Cc1ccc2cc(CN(C(=O)c3cccc(Cl)c3)c3ccccc3)c(=O)[nH]c2c1	TDP1 cell noCPT 18µM, DT40 TDP1 CPT 12µM (no result: HT1080 IDH1KD tx, HT1080NT lethal)
O=C(NC(c1ccc(F)cc1)c1ccc2ccccc2n1)C1CCN(CCOc2ccc(F)cc2)CC1 (stereo not drawn)	HT1080 IDH1KD tx 9.2µM, HT1080NT lethal inconclusive, KB-3-1 tox inconclusive, TDP1 cell noCPT 8.2µM, KB-V1 MDR tox 18µM, DT40 TDP1 CPT 8.2µM
N[C@@H](C(=O)O)c1cc(O)ccc1Cl	TDP1 cell noCPT 1.19µM, DT40 TDP1 CPT 2.37µM (no result: HT1080 IDH1KD tx, HT1080NT lethal, KB-3-1 tox, KB-V1 MDR tox)
CCN(C(=O)c1nn(-c2ccc(OC)c(Cl)c2)c(=O)c2c1c1ccccc1n2C)c1cccc(C(F)(F)F)c1	TDP1 cell noCPT inconclusive, KB-V1 MDR tox inconclusive, DT40 TDP1 CPT inconclusive (no result: HT1080 IDH1KD tx, HT1080NT lethal)
Nc1nc(-c2ccccc2)cn1N	TDP1 cell noCPT inconclusive, DT40 TDP1 CPT inconclusive
O=C(COC(=O)c1ccc(Br)cc1)NCc1ccccc1	none
COc1ccccc1CNc1nc2ccc(C)cc2n2nnnc12	none (no result: HT1080 IDH1KD tx, HT1080NT lethal, KB-3-1 tox, KB-V1 MDR tox)
CC(C)(C)NC(=S)NNC(=O)[C@H]1C[C@@H]1c1ccccc1	TDP1 cell noCPT inconclusive, DT40 TDP1 CPT inconclusive
O=C(Cc1ccccc1)Nc1ncccn1	none
